Calls of active or inactive are those of the source.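 The calls were made as follows, unless noted: active = RAM network inhibition above 8.4% in each of two replicates, 3 SD over the compound average; inconclusive = above 8.4% inhibition in only one replicate; inactive = 8.4% inhibition or less in each replicate.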

By inhibition is commonly meant the drop in the measured response relative to a control, in per cent.

A short description of one assay: RAM pathway blockade in budding yeast – dse1pr::URA3 reporter, 5-FOA selection, pilot screen (AID 869;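 active = inhibition over a set limit, the all-compound mean plus 3 SD, in both replicate runs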;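 also: 0% = DMSO wells with no growth and 100% = 10 µM 1-NA-PP1 with full growth; RAM network block rescues cells from 5-FOA so hits raise OD615 growth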). As to conditions: S. cerevisiae dse1pr::URA3 5-FOA growth, OD615, 2 d; at 10 µM; stronger effect = higher value; strain carries analog-sensitive mutant Cbk1 kinase.
Consider `O=C(Nc1ccc2c(c1)OCCO2)NC1CCCCC1`, for which the inhibition is 1.55% (inactive). Consider `c1ccc2c(c1)nc(NCCN1CCOCC1)c1nncn12`, for which the inhibition was -0.055% (inactive).

Turning to `O=C(c1ccc(Br)cc1)N1CCN(S(=O)(=O)c2ccccc2)CC1`, the inhibition was 1.71% (inactive). Consider `C/C=C/Cn1c(SCCCc2ccccc2)nc2c1c(=O)[nH]c(=O)n2C`, for which the inhibition is 1.32% (inactive). Still for that read-out and setting: with `O=c1c2ccccc2nc(SCc2nc(-c3ccccc3)no2)n1-c1ccc(F)cc1` the figure was 1.77% (inactive); with `Cn1c(=O)c2c(nc3sccn32)n(C)c1=O`, 1.48% (inactive). Still for that read-out and setting: with `CCCCOc1ccc(-c2ncc(Cl)cn2)cc1` the figure was 1.26% (inactive); with `CCOC(=O)c1ccc(N2Cc3cc(C)c(C)cc3C2)cc1O`, 0.285% (inactive); with `O=C(CSc1nc(-c2ccco2)cc(C(F)(F)F)n1)NCCCn1ccnc1`, 1.44% (inactive). `COc1cccc(NC(=O)CSc2nnc(Cc3cccn3C)n2-c2ccc(F)cc2)c1`: the inhibition was 1.09% (inactive). Same read-out and setting: with `CCOC(=O)c1ccc(-n2c(C)nc3c(cnn3-c3ccccc3C)c2=O)cc1` the figure was 1.17% (inactive); with `CCOC(=O)C1=C(C)N(C)C(=O)NC1c1ccccc1OC` (centres undefined), 0.97% (inactive); with `Cc1ccc(CSc2nc3c(c(=O)[nH]2)CCC3)cc1`, 3% (inactive).

Turning to `CCOC(=O)c1c(C)n(C)c2c(C)cc(O)c(OC(C)=O)c12`, the inhibition was 1.42% (inactive).

Consider `Cc1ccccc1NC(=O)C1CCCN(S(=O)(=O)c2cnc[nH]2)C1` (centres undefined), for which the inhibition was 2.71% (inactive).

As for `O=C(NCc1ccc(F)cc1)c1cc2ccccn2n1`, the inhibition is 0.47% (inactive). On the same count and under the same terms, with `CCCNC(=O)C1CCN(S(=O)(=O)c2ccc3nc4c(c(C(=O)O)c3c2)CCCCC4)CC1` the figure was 2.09% (inactive). The same measure, in the same setting: the same measure for `COc1ccc2[nH]c(C)c(CCN3C(=O)OC(C)(C)C3(C)O)c2c1` (centres undefined): 1.92% (inactive). `COc1ccc(N(CC(=O)Nc2ccc3c(c2)OCO3)S(=O)(=O)c2c(C)nn(C)c2C)cc1`: the inhibition is 2.33% (inactive). The same measure, in the same setting: the same measure for `Cc1onc(-c2ccccc2Cl)c1C(=O)Nc1cnn(Cc2ccccc2)c1`: 1.07% (inactive); for `CCOCCCNC(=O)CN1CCN(Cc2ccccc2C)C1=O`: 1.54% (inactive); for `CCN1C(=O)c2cccc3c(NC(=O)c4ccc(S(=O)(=O)N(C)C)cc4)ccc1c23`: 0.195% (inactive). Same read-out and setting: with `O=C(Nc1cccc2ccccc12)c1ccc(Br)o1` the figure was 0.995% (inactive); with `c1ccc(-c2cn3cccnc3n2)cc1`, 3.13% (inactive).

A further assay can be described thus: RAM signaling pathway blockade in yeast – S. cerevisiae, Pdr1DBD-CYC8 efflux-inhibited sensitized strain, primary screen (AID 1298).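 Also: 0% = DMSO untreated cells without growth and 100% = 10 µM 1-NA-PP1 full growth; higher means more yeast growth rescued from 5-FOA killing.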 As to conditions: S. cerevisiae cbk1-as DSE1-URA3 strain, 5-FOA growth OD615, 2 d; at 50 µM; stronger effect = higher value.
On to `COc1cccc(C2=NOC(C(=O)N3CCN(c4ccccc4)CC3)C2)c1OC` (centres undefined), for which the RAM network inhibition was 1% (inactive).

Take `O=C(Nc1ccc2c(c1)OCO2)c1ccc(CN2CCOCC2)cc1`: the RAM network inhibition was 9.65% (inactive). On the same count and under the same terms, with `O=C(Cn1nc(Cc2ccncc2)c2ccccc2c1=O)N1CCc2ccccc2C1` the figure was 3% (inactive). Regarding `CCOCCCNC(=O)c1ccc2c(c1)N(Cc1ccccc1)C(=O)CS2=O` (centres undefined), the RAM network inhibition was -0.72% (inactive). On the same count and under the same terms, with `CS(=O)(=O)Nc1ccccc1C(=O)O` the figure was 2.56% (inactive); with `CCOC(=O)N1CCC(Nc2ncnc3c2cnn3-c2ccc(C)cc2C)CC1`, 1.71% (inactive); with `CC1(C)C(c2ccccc2)=NC(c2ccccc2)N1O` (centres undefined), 3.18% (inactive). Same read-out and setting: the same measure for `O=C(CS(=O)(=O)Cc1ccccc1)Nc1nc2ccccc2s1`: 7.64% (inactive); for `CCOC(=O)N1CCN(C(=O)COc2ccc(S(=O)(=O)NC(C)C)cc2)CC1`: 7.54% (inactive). The same measure, in the same setting: the same measure for `COc1ccc(N2CCN(CCNC(=O)CCS(=O)(=O)c3cccc4nsnc34)CC2)cc1`: 5.62% (inactive); for `COc1cccc(C2CC(=O)Nc3c2c(=O)n(C)c(=O)n3C)c1OC` (centres undefined): 7.39% (inactive); for `CCN1C(=O)c2ccccc2S(=O)c2ccc(C(=O)NC3CC3)cc21` (centres undefined): 1.98% (inactive). With `CCOC(=O)CCc1c(C)nc2cc(-c3ccc(F)cc3)[nH]n2c1=O`, the RAM network inhibition is 1.51% (inactive).

Take `CCC(C)(C(=O)NC1CCCC1)N(Cc1cccs1)C(C)=O` (centres undefined): the RAM network inhibition is 4.23% (inactive). Still for that read-out and setting: with `COc1ccccc1NC(=O)C1(C)Cc2ccccc2C(=O)O1` (centres undefined) the figure was 5.4% (inactive); with `COC(=O)c1sc(NC(=O)COc2ccccc2OC)nc1C`, 9% (inactive). Same read-out and setting: with `O=C(Nc1ccc2c(c1)OCCO2)NC1CCCCC1` the figure was -0.57% (inactive); with `c1ccc2c(c1)nc(NCCN1CCOCC1)c1nncn12`, -0.1% (inactive); with `O=C(c1ccc(Br)cc1)N1CCN(S(=O)(=O)c2ccccc2)CC1`, 1.8% (inactive). For the compound `C/C=C/Cn1c(SCCCc2ccccc2)nc2c1c(=O)[nH]c(=O)n2C`, the RAM network inhibition is 9.17% (inactive). The same measure, in the same setting: the same measure for `O=c1c2ccccc2nc(SCc2nc(-c3ccccc3)no2)n1-c1ccc(F)cc1`: 8.86% (inactive); for `Cn1c(=O)c2c(nc3sccn32)n(C)c1=O`: 2.73% (inactive). Same read-out and setting: the same measure for `CCCCOc1ccc(-c2ncc(Cl)cn2)cc1`: 3.37% (inactive); for `CCOC(=O)c1ccc(N2Cc3cc(C)c(C)cc3C2)cc1O`: 1.88% (inactive); for `O=C(CSc1nc(-c2ccco2)cc(C(F)(F)F)n1)NCCCn1ccnc1`: 9.1% (inactive). On the same count and under the same terms, with `COc1cccc(NC(=O)CSc2nnc(Cc3cccn3C)n2-c2ccc(F)cc2)c1` the figure was 6.98% (inactive); with `CCOC(=O)c1ccc(-n2c(C)nc3c(cnn3-c3ccccc3C)c2=O)cc1`, 2.95% (inactive); with `CCOC(=O)C1=C(C)N(C)C(=O)NC1c1ccccc1OC` (centres undefined), 2.01% (inactive).

As to `Cc1ccc(CSc2nc3c(c(=O)[nH]2)CCC3)cc1`, the RAM network inhibition is 3.47% (inactive).

With `CCOC(=O)c1c(C)n(C)c2c(C)cc(O)c(OC(C)=O)c12`, the RAM network inhibition is 1.23% (inactive). For `Cc1ccccc1NC(=O)C1CCCN(S(=O)(=O)c2cnc[nH]2)C1` (centres undefined), the RAM network inhibition is 2.9% (inactive).

Take `O=C(NCc1ccc(F)cc1)c1cc2ccccn2n1`: the RAM network inhibition is 1.1% (inactive). Same read-out and setting: with `CCCNC(=O)C1CCN(S(=O)(=O)c2ccc3nc4c(c(C(=O)O)c3c2)CCCCC4)CC1` the figure was 7.93% (inactive); with `COc1ccc2[nH]c(C)c(CCN3C(=O)OC(C)(C)C3(C)O)c2c1` (centres undefined), 2.87% (inactive); with `COc1ccc(N(CC(=O)Nc2ccc3c(c2)OCO3)S(=O)(=O)c2c(C)nn(C)c2C)cc1`, 3.88% (inactive). Same read-out and setting: with `Cc1onc(-c2ccccc2Cl)c1C(=O)Nc1cnn(Cc2ccccc2)c1` the figure was 2.37% (inactive); with `CCOCCCNC(=O)CN1CCN(Cc2ccccc2C)C1=O`, 1.29% (inactive). On the same count and under the same terms, the same measure for `CCN1C(=O)c2cccc3c(NC(=O)c4ccc(S(=O)(=O)N(C)C)cc4)ccc1c23`: 3.52% (inactive). Take `O=C(Nc1cccc2ccccc12)c1ccc(Br)o1`: the RAM network inhibition is 3.58% (inactive). On the same count and under the same terms, the same measure for `c1ccc(-c2cn3cccnc3n2)cc1`: 1.13% (inactive).

Values taken from PubChem BioAssay.
